# Reference: PubChem BioAssay
# The source made the active and inactive calls.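 Rule for the calls, unless noted: active = NADPH fluorescence slope more negative than the mean of all samples by about 3 SD, 99.7% confidence; inactive = the rest.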
# Columns and labels:
# [1] = inhibitors of TNFa-induced NFkB p65 translocation, primary screen, imaging, HUVEC, MLSMR starter and 10KST1 sets (AID 438;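 active = inhibition above 20% together with a positive visual image hit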;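 note: compound added about 3h40 before a 20 min TNFalpha stimulation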;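 for inhibition: signal is the nuclear over cytoplasmic p65 intensity ratio per well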); settings: HUVEC TNFa-induced p65 nuclear translocation; cell count: measured here: nuclei count (cytotoxicity indicator), at 2.08 µM; inhibition: at 2 µM, stronger effect = higher value, 0% TNFa-plus-vehicle, 100% no-TNFa wells
# [2] = inhibitors of mutant huntingtin aggregation, primary screen, imaging, exon1htt(103Q)mCFP cells, high-content imaging (AID 483;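 active = visual image review flags a hit and inhibition of aggregation exceeds 20%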;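 note: compound exposure lasted 3 days before fixation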;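 for nuclei count: percent of the per-plate median nuclei count of sample wells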); settings: exon1htt(103Q)mCFP cell line, aggregate imaging, at 2 µM; inhibition of aggregation: stronger effect = higher value; nuclei count: measured here: cell count, toxicity
# [3] = inhibitors of E-selectin induction by TNFa, primary screen, imaging, HUVEC, immunofluorescence, MLSMR starter and 10KST1 sets (AID 487;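 active = visually confirmed hit in the image check and inhibition above 20%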;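 for inhibition: signal is fraction of cell area covered by stained E-selectin grains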;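 for nuclei count: 100% = median nuclei count of all wells on the same plate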); settings: HUVEC TNFalpha-induced E-selectin immunofluorescence imaging, at 2 µM; inhibition: stronger effect = higher value; nuclei count: measured here: cell number, toxicity
# [4] = molecular target: Voltage-gated potassium channel subunit beta-2 (Rattus norvegicus) (UniProt P62483); assay: KvBeta enzyme negative modulators, primary screen, biochemical, NADPH fluorescence (AID 622;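 active = fluorescence slope higher than the sample average by over 3 SD, cut at about -0.22 in these data, passing the limit was not always enough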;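 note: slope of raw intensity against log time taken from 70 to 1610 s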); settings: recombinant KvBeta, 4-cyanobenzaldehyde reduction, at 10 µM, stronger effect = higher value
# Sequence of Voltage-gated potassium channel subunit beta-2 (Rattus norvegicus) (P62483 whole entry, looked up): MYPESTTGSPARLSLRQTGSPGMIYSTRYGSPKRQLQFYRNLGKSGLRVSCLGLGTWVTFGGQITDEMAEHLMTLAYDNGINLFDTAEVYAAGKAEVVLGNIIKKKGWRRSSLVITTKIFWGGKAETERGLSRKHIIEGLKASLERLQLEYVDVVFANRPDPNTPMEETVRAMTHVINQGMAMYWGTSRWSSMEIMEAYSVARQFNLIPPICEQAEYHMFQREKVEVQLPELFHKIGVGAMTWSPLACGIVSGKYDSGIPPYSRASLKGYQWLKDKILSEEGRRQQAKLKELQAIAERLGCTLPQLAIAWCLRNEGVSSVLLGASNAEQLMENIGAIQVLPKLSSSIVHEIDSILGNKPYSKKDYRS
# [5] = molecular target: Voltage-gated potassium channel subunit beta-2 (Rattus norvegicus) (UniProt P62483); assay: KvBeta positive modulators, primary screen, biochemical, NADPH fluorescence (AID 623); settings: Recombinant KvBeta, NADPH fluorescence decrease slope, 10 min; at 10 µM; stronger effect = lower value;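 note: fluorescence intensity change per second fitted from 20 to 320 s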
# [6] = molecular target: Alpha-2C adrenergic receptor (Homo sapiens) (UniProt P18825); assay: modulators of alpha2C/GIRK thallium flux, primary screen, cell-based, HEK293 alpha2C/GIRK1/2 (AID 624;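 active = fluorescence slope after compound addition differing from the mean of all screened samples at 99.7% confidence, in either direction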;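 note: slope of fluorescence ratio to pre-addition baseline per second over 15 to 24 s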); settings: thallium flux BTC fluorescence, at 10 µM, actives lie on both sides
# Sequence of Alpha-2C adrenergic receptor (Homo sapiens) (P18825 whole entry, looked up): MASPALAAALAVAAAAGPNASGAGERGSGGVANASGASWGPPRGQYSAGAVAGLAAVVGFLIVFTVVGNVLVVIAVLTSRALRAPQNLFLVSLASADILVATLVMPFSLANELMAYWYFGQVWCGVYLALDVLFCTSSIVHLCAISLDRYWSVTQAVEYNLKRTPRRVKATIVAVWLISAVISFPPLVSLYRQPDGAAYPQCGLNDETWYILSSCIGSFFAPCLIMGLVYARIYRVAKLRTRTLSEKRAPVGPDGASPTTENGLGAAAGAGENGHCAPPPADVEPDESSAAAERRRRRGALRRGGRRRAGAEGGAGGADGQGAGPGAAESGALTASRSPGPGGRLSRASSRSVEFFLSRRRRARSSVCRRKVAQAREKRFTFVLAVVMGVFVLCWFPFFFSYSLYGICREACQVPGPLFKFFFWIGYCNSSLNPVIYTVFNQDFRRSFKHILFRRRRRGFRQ
# [7] = inhibitors of Sendai virus-induced IRF3 signaling, primary screen, TLR/RLR signaling modifier project, cell-based, Sendai virus stimulus, luciferase, 10K MLSCN set (AID 602276;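 active = inhibition at or above 50% at 10 µM; inactive = inhibition below 50%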;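 note: firefly luciferase from ISG56 promoter only with Renilla not read in this screen; 0% = Sendai virus plus DMSO and 100% = medium plus DMSO without virus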); settings: HEK293 RL24 IRF3 luciferase reporter, at 10 µM, stronger effect = higher value
# [8] = inhibitors of poly I:C-induced TLR3 signaling, primary screen, cell-based, poly I:C stimulus, luciferase, 10K MLSCN set (AID 602277;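 active = inhibition of the reporter signal at or above 50%; inactive = inhibition below 50%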); settings: HEK293-TLR3 RL24 IRF3 luciferase reporter, at 10 µM, stronger effect = higher value
smiles,measurement,setting,value
Cc1ccc(NC2=NC3(CCCCC3)N=C(N)N2)c(C)c1,cell count,[1],530
same,inhibition,[1],-4.7% (inactive)
same,inhibition of aggregation,[2],4.5% (inactive)
same,nuclei count,[2],76.2%
same,inhibition,[3],-59.7% (inactive)
same,nuclei count,[3],99.3%
same,fluorescence slope,[4],-0.598 (inactive)
same,NADPH fluorescence slope,[5],-4.3e-05 (inactive)
same,slope,[6],0.00486 (inactive)
same,inhibition,[7],-10.3% (inactive)
same,inhibition,[8],8.58% (inactive)
O=C(CCn1c(=O)oc2ccccc21)NCc1ccco1,cell count,[1],686
same,inhibition,[1],-5.9% (inactive)
same,inhibition of aggregation,[2],-10% (inactive)
same,nuclei count,[2],104%
same,inhibition,[3],-32.5% (inactive)
same,nuclei count,[3],127%
same,fluorescence slope,[4],-0.598 (inactive)
same,NADPH fluorescence slope,[5],-5.1e-05 (inactive)
same,slope,[6],0.00749 (inactive)
same,inhibition,[7],-5.54% (inactive)
same,inhibition,[8],6.8% (inactive)
CN(C)S(=O)(=O)c1ccc(C(=O)NCc2cccs2)cc1,cell count,[1],436
same,inhibition,[1],4.7% (inactive)
same,inhibition of aggregation,[2],6.5% (inactive)
same,nuclei count,[2],105%
same,inhibition,[3],15.4% (inactive)
same,nuclei count,[3],125%
same,fluorescence slope,[4],-0.611 (inactive)
same,NADPH fluorescence slope,[5],-2.1e-05 (inactive)
same,slope,[6],0.00652 (inactive)
same,inhibition,[7],3.68% (inactive)
same,inhibition,[8],3.16% (inactive)
S=c1[nH]nc(Cc2ccccc2)n1-c1ccccc1,cell count,[1],664
same,inhibition,[1],-5.5% (inactive)
same,inhibition of aggregation,[2],-9.4% (inactive)
same,nuclei count,[2],111%
same,inhibition,[3],14.9% (inactive)
same,nuclei count,[3],106%
same,fluorescence slope,[4],-0.367 (inactive)
same,NADPH fluorescence slope,[5],-3.9e-05 (inactive)
same,slope,[6],0.00525 (inactive)
same,inhibition,[7],9.34% (inactive)
same,inhibition,[8],20.2% (inactive)
CC1CN(Cc2nc3c(c(=O)[nH]c(=O)n3C)n2CC(N)=O)CC(C)O1 (stereo not drawn),cell count,[1],780
same,inhibition,[1],-7.4% (inactive)
same,inhibition of aggregation,[2],-1.9% (inactive)
same,nuclei count,[2],112%
same,inhibition,[3],-33% (inactive)
same,nuclei count,[3],111%
same,fluorescence slope,[4],-0.567 (inactive)
same,NADPH fluorescence slope,[5],-3.9e-05 (inactive)
same,slope,[6],0.00597 (inactive)
same,inhibition,[7],12.8% (inactive)
same,inhibition,[8],20.4% (inactive)
Cc1cc(C)nc(N(C#N)CC(=O)N2CCC(C(N)=O)CC2)n1,cell count,[1],553
same,inhibition,[1],-16.4% (inactive)
same,inhibition of aggregation,[2],12.3% (inactive)
same,nuclei count,[2],98.2%
same,inhibition,[3],21.6% (inactive)
same,nuclei count,[3],98.4%
same,fluorescence slope,[4],-0.489 (inactive)
same,NADPH fluorescence slope,[5],1.8e-05 (inactive)
same,slope,[6],0.00455 (inactive)
same,inhibition,[7],14.2% (inactive)
same,inhibition,[8],13.3% (inactive)
Cc1cc(NC(=O)c2ccc3c(c2)C(=O)N(Cc2cccnc2)C3=O)no1,cell count,[1],770
same,inhibition,[1],-6.4% (inactive)
same,inhibition of aggregation,[2],1.8% (inactive)
same,nuclei count,[2],107%
same,inhibition,[3],-127% (inactive)
same,nuclei count,[3],128%
same,fluorescence slope,[4],-0.615 (inactive)
same,NADPH fluorescence slope,[5],1.2e-05 (inactive)
same,slope,[6],0.00422 (inactive)
same,inhibition,[7],-5.06% (inactive)
same,inhibition,[8],-11.7% (inactive)
CN(C)c1ccc(NC(=O)c2ccncc2)c2ccccc12,cell count,[1],315
same,inhibition,[1],2.7% (inactive)
same,inhibition of aggregation,[2],6.2% (inactive)
same,nuclei count,[2],94.4%
same,inhibition,[3],-88.6% (inactive)
same,nuclei count,[3],105%
same,fluorescence slope,[4],-0.316 (inactive)
same,NADPH fluorescence slope,[5],-5.4e-05 (inactive)
same,slope,[6],0.00482 (inactive)
same,inhibition,[7],15.4% (inactive)
same,inhibition,[8],12% (inactive)
